Reference: PubChem BioAssay (NCI)
“And” between values parts separate entries of the source, which are not always exact repeats. Identical values can stand only once. Compounds without any hit were thinned out: in the full panel of roughly 83,000, 20% have a hit.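 Growth was measured after 48 h exposure to one concentration of compound in 96-well plates. Values under 10 count as active.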 The source made the active and inactive calls.

Columns and labels:
Assay in all cases: NCI-60 one-dose screen, 48 h (100 = growth as untreated, 0 = no growth, -100 = all killed)
NCI-H23 lung = system: NCI-H23 lung
NCI-H226 lung = system: NCI-H226 lung
NCI-H322M lung = system: NCI-H322M lung
HOP-62 NSCLC = system: HOP-62 NSCLC
NCI-H460 lung = system: NCI-H460 lung
NCI-H522 lung = system: NCI-H522 lung
A549/ATCC NSCLC = system: A549/ATCC NSCLC
786-0 renal = system: 786-0 renal
COLO 205 colon = system: COLO 205 colon
HOP-92 NSCLC = system: HOP-92 NSCLC

Measured: growth

CC[C@@]1(O)C(=O)OCc2c1cc1n(c2=O)Cc2cc3c(CN(C)C)c(O)ccc3nc2-1
active: NCI-H23 lung; 10 µM -15.6% and 1.45% | NCI-H226 lung; 10 µM -48.3% and -34.1% | NCI-H322M lung; 10 µM 3.52% and -20.1% | HOP-62 NSCLC; 10 µM -7.57% and -9.48% | NCI-H460 lung; 10 µM 2.05% and -6.71% | NCI-H522 lung; 10 µM -57% | A549/ATCC NSCLC; 10 µM -30.7% and 4.5% | 786-0 renal; 10 µM 5.59% and -13.2% | COLO 205 colon; 10 µM 9.58%

CC/C(=C(\c1ccccc1)c1ccc(OCCN(C)C)cc1)c1ccccc1
active: NCI-H23 lung; 12.5 µM -47.7% | HOP-62 NSCLC; 12.5 µM -91.2% | NCI-H460 lung; 10 µM 2.39% | NCI-H460 lung; 12.5 µM -66.8% | HOP-92 NSCLC; 12.5 µM 9.65% | NCI-H522 lung; 12.5 µM -46.4% | A549/ATCC NSCLC; 12.5 µM -44.9% | 786-0 renal; 10 µM -41% | 786-0 renal; 12.5 µM -95.2% | COLO 205 colon; 10 µM -89% | COLO 205 colon; 12.5 µM -71.9%
inactive: NCI-H23 lung; 10 µM 60.3% | NCI-H226 lung; 10 µM 92.5% | NCI-H226 lung; 12.5 µM 51.3% | NCI-H322M lung; 10 µM 76% | NCI-H322M lung; 12.5 µM 11.7% | HOP-62 NSCLC; 10 µM 43.1% | NCI-H522 lung; 10 µM 46.6% | A549/ATCC NSCLC; 10 µM 49.8%

COc1ccc2sc3cccc(NCCN(C)C)c3c(=O)c2c1
21.5% (inactive) and -76.7% (active): NCI-H460 lung; 10 µM
60% (inactive) and 1.78% (active): 786-0 renal; 10 µM
48.4% (inactive) and -70.3% (active): HOP-62 NSCLC; 10 µM
25% (inactive) and -23.4% (active): A549/ATCC NSCLC; 10 µM
active: NCI-H522 lung; 10 µM -20.9% | COLO 205 colon; 10 µM -17.3% and -81.8%
inactive: NCI-H23 lung; 10 µM 60.9% and 19.2% | NCI-H226 lung; 10 µM 59.2% and 13.7% | NCI-H322M lung; 10 µM 41.2% and 12.5%
24.9% (inactive) and -9.03% (active): HOP-92 NSCLC; 10 µM

CN(Cc1cnc2nc(N)nc(N)c2n1)c1ccc(C(=O)N[C@@H](CCC(=O)O)C(=O)O)cc1
inactive: NCI-H23 lung; 2.5 µM 20.9% | NCI-H23 lung; 10 µM 31.7% | NCI-H226 lung; 2.5 µM 39.6% | NCI-H226 lung; 10 µM 35.1% | NCI-H322M lung; 2.5 µM 53.6% | NCI-H322M lung; 10 µM 52.6% | HOP-62 NSCLC; 2.5 µM 30.6% | HOP-62 NSCLC; 10 µM 32.1% | NCI-H460 lung; 2.5 µM 23.5% | NCI-H460 lung; 10 µM 20.7% | HOP-92 NSCLC; 2.5 µM 32.6% | HOP-92 NSCLC; 10 µM 25.1% | NCI-H522 lung; 2.5 µM 47% | NCI-H522 lung; 10 µM 35.3% | A549/ATCC NSCLC; 2.5 µM 31% | A549/ATCC NSCLC; 10 µM 22.8% | 786-0 renal; 2.5 µM 11.7% | 786-0 renal; 10 µM 12.3% | COLO 205 colon; 2.5 µM 50.5% | COLO 205 colon; 10 µM 44.1%
